Drawing on PubChem BioAssay (NCI), this text covers growth inhibition for ten molecules.

This is part of a sample that, as a whole, favours compounds with a hit. Of some 79,000 tested, about 15% had one in any assay. A number with no mark means an inactive call. Active and inactive are the calls of the source. Rule as the data show it: active = growth inhibition above about 70%; inactive = the rest.

The nature of experiment [1]: NCI Yeast Anticancer Drug Screen. Data for the rad50 strain (AID 155).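 Also: 0% = growth of vehicle-only cultures of the same strain.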 Conditions: S. cerevisiae rad50 strain growth inhibition, stronger effect = higher value. The procedure, abridged:
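Genetically altered yeast (DNA repair pathway); compound treatment; growth inhibition vs vehicle ctrl.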

Experiment [2] can be described thus: NCI Yeast Anticancer Drug Screen. Data for the mec2-1 strain (AID 157). The conditions noted are these: S. cerevisiae mec2-1 strain, stronger effect = higher value. The gist of the method: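 Cells of the genetically defined mec2-1 yeast strain are incubated with test compound. Inhibition of growth is calculated against vehicle-treated controls.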
Experiment [3] is described as follows: NCI Yeast Anticancer Drug Screen. Data for the sgs1 mgt1 strain (AID 161).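 Also: 0% = growth of cultures given vehicle only.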 The conditions noted are these: S. cerevisiae sgs1 mgt1 strain, stronger effect = higher value. The procedure, abridged: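 Inhibition of yeast growth, normalised to vehicle-treated controls, is reported for a strain bearing genetic alterations in DNA damage repair.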
The nature of experiment [4]: NCI Yeast Anticancer Drug Screen. Data for the cln2 rad14 strain (AID 165).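 Also: 0% = growth equal to vehicle treated cultures.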 Conditions: S. cerevisiae cln2 rad14 strain, stronger effect = higher value. The procedure, abridged:
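The screen exposed genetically defined yeast (cln2 rad14) to test compounds and scored growth inhibition relative to vehicle-treated controls.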

Experiment [5] is described as follows: NCI Yeast Anticancer Drug Screen. Data for the bub3 strain (AID 167). Conditions: S. cerevisiae bub3 mutant strain, stronger effect = higher value. The gist of the method: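 Yeast carrying a defined mutation is treated with each compound, and growth is compared with that of vehicle-exposed cells to give inhibition.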
A short description of experiment [6]: NCI Yeast Anticancer Drug Screen. Data for the mlh1 rad18 strain (AID 175). Conditions: S. cerevisiae mlh1 rad18 strain growth inhibition, stronger effect = higher value. The procedure, abridged: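 Compound-treated yeast growth, normalised to vehicle controls. Strain bears defined DNA repair mutations.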
The mark [7] stands for this setting: at 5.0 µM (retest, dose inferred, filed as 0.5).
Where [8] appears, read: at 50.0 µM (retest, dose inferred, filed as 5.0).

Consider `CC(=O)OC1CCC2(C)C3CCC4(C)C(C(C)CCCC(C)C)CCC4C3CCC23OC13C` (stereo not given), for which the growth inhibition in experiment [1] (setting [7]) was 2%; in experiment [1] (setting [8]), 12%; in experiment [1] (at 50.0 µM), 31.9%; in experiment [2] (setting [7]), -17%; in experiment [2] (setting [8]), 23%; in experiment [2] (at 50.0 µM), 6.2%. In addition, the growth inhibition in experiment [3] (setting [7]) is -5%; in experiment [3] (setting [8]) it was 52%; in experiment [3] (at 50.0 µM) it was 72.7% (active); in experiment [4] (setting [7]), -3%; in experiment [4] (setting [8]), 6%; in experiment [4] (at 50.0 µM) it was -19.2%. For the same molecule, the growth inhibition in experiment [5] (setting [7]) is -3%; in experiment [5] (setting [8]) it was -4%; in experiment [5] (at 50.0 µM), -8.05%; in experiment [6] (setting [7]) it was 24%; in experiment [6] (setting [8]), 59%; in experiment [6] (at 50.0 µM), 35.7%.

For the molecule `CCCCCC=C(c1cc(Br)cc(C(=O)O)c1O)c1cc(Br)cc(C(=O)O)c1O`, the growth inhibition is 2% in experiment [1] (setting [7]); 91% (active) in experiment [1] (setting [8]); 89.2% (active) in experiment [1] (at 50.0 µM); 0% in experiment [2] (setting [7]); 95% (active) in experiment [2] (setting [8]); 85.8% (active) in experiment [2] (at 50.0 µM). In addition, the growth inhibition in experiment [3] (setting [7]) was 0%; in experiment [3] (setting [8]) it was 95% (active); in experiment [3] (at 50.0 µM), 82.8% (active); in experiment [4] (setting [7]), 2%; in experiment [4] (setting [8]), 94% (active); in experiment [4] (at 50.0 µM), 67.1%. Besides, the growth inhibition in experiment [5] (setting [7]) is 0%; in experiment [5] (setting [8]) it was 94% (active); in experiment [5] (at 50.0 µM), 69%; in experiment [6] (setting [7]) it was 4%; in experiment [6] (setting [8]), 94% (active); in experiment [6] (at 50.0 µM) it was 88.9% (active).

Take `C=Cc1ccc(B2NCCO2)cc1`: the growth inhibition in experiment [1] (setting [7]) was -2%; in experiment [1] (setting [8]), 99% (active); in experiment [1] (at 50.0 µM), 99.7% (active); in experiment [2] (setting [7]), 7%; in experiment [2] (setting [8]), 97% (active); in experiment [2] (at 50.0 µM) it was 99.5% (active). Also, the growth inhibition is -8% in experiment [3] (setting [7]); 99% (active) in experiment [3] (setting [8]); 99.6% (active) in experiment [3] (at 50.0 µM); 0% in experiment [4] (setting [7]); 74% (active) in experiment [4] (setting [8]); 92.5% (active) in experiment [4] (at 50.0 µM). For the same molecule, the growth inhibition in experiment [5] (setting [7]) was 8%; in experiment [5] (setting [8]) it was 59%; in experiment [5] (at 50.0 µM), 99.5% (active); in experiment [6] (setting [7]) it was 10%; in experiment [6] (setting [8]) it was 99% (active); in experiment [6] (at 50.0 µM), 99.2% (active).

In the case of `COC(=O)c1[nH]c(=O)c(C#N)c(C(=O)OC)c1C(=O)c1ccc2ccccc2c1`, the growth inhibition in experiment [1] (setting [7]) was -1%; in experiment [1] (setting [8]) it was 31%; in experiment [1] (at 50.0 µM), 80.8% (active); in experiment [2] (setting [7]), -2%; in experiment [2] (setting [8]), 20%; in experiment [2] (at 50.0 µM), 10.9%. For the same molecule, the growth inhibition in experiment [3] (setting [7]) is -1%; in experiment [3] (setting [8]) it was 25%; in experiment [3] (at 50.0 µM) it was 67.6%; in experiment [4] (setting [7]), 7%; in experiment [4] (setting [8]), 32%; in experiment [4] (at 50.0 µM), 20.3%. Besides, the growth inhibition in experiment [5] (setting [7]) is 7%; in experiment [5] (setting [8]) it was 41%; in experiment [5] (at 50.0 µM) it was 24.6%; in experiment [6] (setting [7]) it was 12%; in experiment [6] (setting [8]), 44%; in experiment [6] (at 50.0 µM), 80.8% (active).

Take `O=Cc1cc(O)ccc1Br`: the growth inhibition in experiment [1] (setting [7]) is 33%; in experiment [1] (setting [8]) it was 96% (active); in experiment [1] (at 50.0 µM), 71.3% (active); in experiment [2] (setting [7]), 28%; in experiment [2] (setting [8]), 96% (active); in experiment [2] (at 50.0 µM), 76.8% (active). Moreover, the growth inhibition is 37% in experiment [3] (setting [7]); 97% (active) in experiment [3] (setting [8]); 91.6% (active) in experiment [3] (at 50.0 µM); 29% in experiment [4] (setting [7]); 58% in experiment [4] (setting [8]); 82.7% (active) in experiment [4] (at 50.0 µM). In addition, the growth inhibition was 40% in experiment [5] (setting [7]); 99% (active) in experiment [5] (setting [8]); 89.3% (active) in experiment [5] (at 50.0 µM); 32% in experiment [6] (setting [7]); 98% (active) in experiment [6] (setting [8]); 79.6% (active) in experiment [6] (at 50.0 µM).

As to `Clc1cccc(N2CCN(c3c4c(nc5ccccc35)CCCCC4)CC2)c1`, the growth inhibition is 81% (active) in experiment [1] (setting [7]); 94% (active) in experiment [1] (setting [8]); 93% (active) in experiment [1] (at 50.0 µM); 93% (active) in experiment [2] (setting [7]); 99% (active) in experiment [2] (setting [8]); 95.5% (active) in experiment [2] (at 50.0 µM). For the same molecule, the growth inhibition is 87% (active) in experiment [3] (setting [7]); 96% (active) in experiment [3] (setting [8]); 95.2% (active) in experiment [3] (at 50.0 µM); 28% in experiment [4] (setting [7]); 89% (active) in experiment [4] (setting [8]); 93.2% (active) in experiment [4] (at 50.0 µM). Also, the growth inhibition is 73% (active) in experiment [5] (setting [7]); 93% (active) in experiment [5] (setting [8]); 92.1% (active) in experiment [5] (at 50.0 µM); 92% (active) in experiment [6] (setting [7]); 95% (active) in experiment [6] (setting [8]); 93.9% (active) in experiment [6] (at 50.0 µM).

Take `COc1ccccc1OC(=O)Oc1ccccc1OC`: the growth inhibition in experiment [1] (setting [7]) was -1%; in experiment [1] (setting [8]) it was 19%; in experiment [1] (at 50.0 µM) it was 36.6%; in experiment [2] (setting [7]), -3%; in experiment [2] (setting [8]), -3%; in experiment [2] (at 50.0 µM) it was -11.1%. The growth inhibition in experiment [3] (setting [7]) was -1%; in experiment [3] (setting [8]) it was 12%; in experiment [3] (at 50.0 µM), 9.45%; in experiment [4] (setting [7]), 4%; in experiment [4] (setting [8]), 4%; in experiment [4] (at 50.0 µM), -37.4%. For the same molecule, the growth inhibition was 1% in experiment [5] (setting [7]); 9% in experiment [5] (setting [8]); 57.8% in experiment [5] (at 50.0 µM); -4% in experiment [6] (setting [7]); -5% in experiment [6] (setting [8]); 50% in experiment [6] (at 50.0 µM).

`CS(=O)(=O)c1nc(Cl)c(Cl)c(C#N)c1Cl`: the growth inhibition in experiment [1] (setting [7]) is 50%; in experiment [1] (setting [8]), 99% (active); in experiment [1] (at 50.0 µM) it was 98.3% (active); in experiment [2] (setting [7]), 76% (active); in experiment [2] (setting [8]) it was 99% (active); in experiment [2] (at 50.0 µM), 98.9% (active). The growth inhibition in experiment [3] (setting [7]) is 66%; in experiment [3] (setting [8]) it was 99% (active); in experiment [3] (at 50.0 µM), 99.2% (active); in experiment [4] (setting [7]), 23%; in experiment [4] (setting [8]), 99% (active); in experiment [4] (at 50.0 µM), 84.5% (active). The growth inhibition in experiment [5] (setting [7]) was 88% (active); in experiment [5] (setting [8]), 99% (active); in experiment [5] (at 50.0 µM), 99.2% (active); in experiment [6] (setting [7]), 85% (active); in experiment [6] (setting [8]), 99% (active); in experiment [6] (at 50.0 µM), 99% (active).

On to `CCCCCCCNc1ccc2c(cc1=O)C(NC(C)=O)CCc1cc(OC)c(OC)c(OC)c1-2` (stereo not given), for which the growth inhibition in experiment [1] (setting [7]) is 17%; in experiment [1] (setting [8]), 96% (active); in experiment [1] (at 50.0 µM), 91.5% (active); in experiment [2] (setting [7]) it was 8%; in experiment [2] (setting [8]), 98% (active); in experiment [2] (at 50.0 µM), 16.8%. Besides, the growth inhibition in experiment [3] (setting [7]) is 9%; in experiment [3] (setting [8]), 99% (active); in experiment [3] (at 50.0 µM), 98.8% (active); in experiment [4] (setting [7]) it was 7%; in experiment [4] (setting [8]) it was 95% (active); in experiment [4] (at 50.0 µM), 30.8%. Moreover, the growth inhibition in experiment [5] (setting [7]) was 4%; in experiment [5] (setting [8]) it was 97% (active); in experiment [5] (at 50.0 µM) it was 16.9%; in experiment [6] (setting [7]), 13%; in experiment [6] (setting [8]), 97% (active); in experiment [6] (at 50.0 µM), 7.55%.

Turning to `O=C1NC(=O)/C(=C/C=C/c2ccccc2)S1`, the growth inhibition in experiment [1] (setting [7]) was 19%; in experiment [1] (setting [8]), 91% (active); in experiment [1] (at 50.0 µM), 40.9%; in experiment [2] (setting [7]) it was 13%; in experiment [2] (setting [8]), 73% (active); in experiment [2] (at 50.0 µM) it was 25.9%. The growth inhibition in experiment [3] (setting [7]) was 25%; in experiment [3] (setting [8]), 98% (active); in experiment [3] (at 50.0 µM) it was 47.8%; in experiment [4] (setting [7]), 27%; in experiment [4] (setting [8]) it was 63%; in experiment [4] (at 50.0 µM), 77.4% (active). For the same molecule, the growth inhibition in experiment [5] (setting [7]) is 61%; in experiment [5] (setting [8]), 99% (active); in experiment [5] (at 50.0 µM), 48.1%; in experiment [6] (setting [7]), 26%; in experiment [6] (setting [8]), 94% (active); in experiment [6] (at 50.0 µM), 90.2% (active).
